Our source for the composite z-score, composite Z-score and z-score values is PubChem BioAssay.

Active and inactive are the calls of the source.

In one test the target is Albumin (Bos taurus) (UniProt P02769). Nature of the test: compounds binding labelled BSA control protein – biochemical, small-molecule microarray, Alexa647 label, 635/667 nm fluorescence, artefact control for SMM control protein annotation, profiling panel (AID 1118).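 Also: score merges 667 nm emission intensity and signal-to-noise per printed compound spot.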 The following applies: BSA-A647 binding, fluorescence 635 nm, higher = more signal.
The nature of test [1]: probe aXIP binding to arrayed compounds – biochemical, NeuroSMM set, 635/667 nm fluorescence, primary screen (AID 1119).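 Also: probe is the protein aXip251-270 applied at 1 µg/mL to compound-printed slides; binding of probe to printed compounds measured as 667 nm fluorescence plus signal to noise.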 The following applies: small-molecule microarray, higher = more signal, called active from +8 up or from −8 down.
Test [2] in a line: probe aNOTCH3 binding on compound microarray – biochemical, small-molecule microarray, 635/667 nm fluorescence, primary screen (AID 1120).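 Also: probe is a biotin-tagged antibody raised against NOTCH3 rather than NOTCH3 protein; score merges spot fluorescence near 667 nm with spot signal to noise.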 The following applies: higher = more signal.
Test [3] can be described thus: probe aNOTCH2 binding on compound microarray – biochemical, small-molecule microarray, 635/667 nm fluorescence, primary screen (AID 1121).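 Also: score merges feature fluorescence read at 667 nm with its signal to noise.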 The following applies: higher = more signal.
Test [4] concerns the target Carbonic anhydrase 2 (Homo sapiens) (UniProt P00918). Description: compounds binding carbonic anhydrase 2 – biochemical, small-molecule microarray, Alexa647-labelled CAII, profiling panel (AID 1122). The following applies: CAII-A647 binding fluorescence, higher = more signal.
The nature of test [5]: COS7 lysate on small-molecule microarray, probe aHis, 635 nm (AID 1123).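 Also: z-score combines 667nm fluorescence intensity with signal-to-noise per printed compound spot.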 The following applies: COS7 cell lysate, fluorescence, higher = more signal.
A short description of test [6]: probe aLAP1 signal on lysate-treated microarray – cell lysate, small-molecule microarray, COS7 lysate, primary screen (AID 1124).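 Also: lysate comes from COS7 cells expressing LAP1 and is applied at 0.3 µg/mL; score merges spot fluorescence near 667 nm with signal-to-noise over triplicate slides.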 The following applies: probe aLAP1, fluorescence, higher = more signal.
The test system of the next test is Sam68 (KHDRBS1). Description: compounds binding KHDRBS1 protein – biochemical, small-molecule microarray, 635 nm fluorescence, primary screen (AID 1125).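 Also: score merges 667 nm channel intensity with signal to noise over triplicate slides.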 The following applies: higher = more signal.
Test [7] deals with Chordin-like protein 2 (CHRDL2). Nature of the test: compounds binding chordin-like 2 – biochemical, small-molecule microarray, 635 nm fluorescence, primary screen (AID 1126).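 Also: printed compound slides probed with Chrdl2 protein at 4 µg/mL for 1 h at 4 C; score merges 667 nm emission intensity with signal to noise over three replicate slides.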 The following applies: fluorescence 635 nm, higher = more signal.
The target of test [8] is Concanavalin-A (Canavalia ensiformis) (UniProt P02866). Description: compounds binding concanavalin A lectin – biochemical, small-molecule microarray, Alexa647 label, 635 nm, artefact control for SMM control protein annotation, primary screen (AID 1127).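 Also: z combines 667 nm emission intensity with signal-to-noise across three replicate slides.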 The following applies: ConA-A647 binding fluorescence, higher = more signal.
Test [9] is described as follows: compounds binding Alexa647 anti-His antibody – biochemical, small-molecule microarray, 635 nm fluorescence, artefact control for SMM control protein annotation, primary screen (AID 1128).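 Also: score merges feature fluorescence with signal-to-noise for each printed compound spot.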 The following applies: higher = more signal.
Test [10] concerns Human papillomavirus type 1a E7 protein (residues 1-88). Nature of the test: HPV1a E7 small-molecule binders, primary screen, biochemical, small-molecule microarray, residues 1-88, 635 nm (AID 1129). The following applies: small-molecule microarray binding, fluorescence 635 nm; higher = more signal.
For test [11], the target named is Focal adhesion kinase 1 (Homo sapiens) (UniProt Q05397). Nature of the test: PTK2 protein binding on printed compound slides – biochemical, small-molecule microarray, 635/667 nm fluorescence, BSA, DTT, primary screen (AID 1130).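 Also: composite of spot emission at 667 nm and signal to noise over triplicate slides.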 The following applies: 635 nm fluorescence, higher = more signal.
The test system of test [12] is Fibrinogen (Alexa647-labelled). Description: Alexa647-fibrinogen binding to printed small molecules – biochemical, small-molecule microarray, 635/667 nm fluorescence, artefact control for SMM control-protein annotation, profiling panel (AID 1131).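 Also: z-score merges 667 nm fluorescence with per-spot signal-to-noise over triplicate slides.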 The following applies: fibrinogen-A647 binding fluorescence, higher = more signal.
In test [13] the target is Follistatin (Homo sapiens) (UniProt P19883). Description: FST protein binding to printed compounds – biochemical, small-molecule microarray, 635/667 nm fluorescence, primary screen (AID 1132). The following applies: 635 nm fluorescence, higher = more signal.
Test [14] addresses Fibroblast growth factor 2 (Homo sapiens) (UniProt P09038). Description: basic fibroblast growth factor binding to printed compounds – biochemical, small-molecule microarray, 635/667 nm fluorescence, primary screen (AID 1133). The following applies: FGF2, fluorescence 635/667, higher = more signal.
The nature of test [15]: JC-1 mitochondrial potential readout, lung cancer cells – cell-based, A549, JC-1 fluorescence, basal, 24 h, 100 nL, profiling panel (AID 1138).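 Also: A549 lung adenocarcinoma cells under basal conditions with no added stimulus; test concentration not given here.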 The following applies: higher = more signal.
Another test deals with Lefty1. Nature of the test: Lefty1 protein binding to printed compounds – biochemical, small-molecule microarray, 635/667 nm fluorescence, primary screen (AID 1139). The following applies: fluorescence 635/667, higher = more signal.
The test system of test [16] is wheat germ agglutinin (Triticum aestivum), Alexa647-labelled. Description: Alexa647-WGA lectin binding to printed small molecules – biochemical, small-molecule microarray, 635/667 nm fluorescence, artefact control for SMM control-protein annotation, profiling panel (AID 1140).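 Also: score merges 667 nm feature emission with signal to noise over triplicate slides.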 The following applies: WGA-A647 binding, 635 nm fluorescence, higher = more signal.
Test [17] addresses Luciferin 4-monooxygenase (Photinus pyralis) (UniProt P08659). Description: inhibition of purified Photinus pyralis luciferase – biochemical, luminescence, purified enzyme, 2006 set, primary screen (AID 1141).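 Also: cell-free assay with purified firefly luciferase at 100 ng per well in PBS; test concentration not given here.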 The following applies: purified firefly luciferase, SteadyGlo luminescence, 30 min; higher = more signal, called active from +8 up or from −8 down.

Focal adhesion kinase 1 (Homo sapiens), sequence (Q05397 whole entry, looked up): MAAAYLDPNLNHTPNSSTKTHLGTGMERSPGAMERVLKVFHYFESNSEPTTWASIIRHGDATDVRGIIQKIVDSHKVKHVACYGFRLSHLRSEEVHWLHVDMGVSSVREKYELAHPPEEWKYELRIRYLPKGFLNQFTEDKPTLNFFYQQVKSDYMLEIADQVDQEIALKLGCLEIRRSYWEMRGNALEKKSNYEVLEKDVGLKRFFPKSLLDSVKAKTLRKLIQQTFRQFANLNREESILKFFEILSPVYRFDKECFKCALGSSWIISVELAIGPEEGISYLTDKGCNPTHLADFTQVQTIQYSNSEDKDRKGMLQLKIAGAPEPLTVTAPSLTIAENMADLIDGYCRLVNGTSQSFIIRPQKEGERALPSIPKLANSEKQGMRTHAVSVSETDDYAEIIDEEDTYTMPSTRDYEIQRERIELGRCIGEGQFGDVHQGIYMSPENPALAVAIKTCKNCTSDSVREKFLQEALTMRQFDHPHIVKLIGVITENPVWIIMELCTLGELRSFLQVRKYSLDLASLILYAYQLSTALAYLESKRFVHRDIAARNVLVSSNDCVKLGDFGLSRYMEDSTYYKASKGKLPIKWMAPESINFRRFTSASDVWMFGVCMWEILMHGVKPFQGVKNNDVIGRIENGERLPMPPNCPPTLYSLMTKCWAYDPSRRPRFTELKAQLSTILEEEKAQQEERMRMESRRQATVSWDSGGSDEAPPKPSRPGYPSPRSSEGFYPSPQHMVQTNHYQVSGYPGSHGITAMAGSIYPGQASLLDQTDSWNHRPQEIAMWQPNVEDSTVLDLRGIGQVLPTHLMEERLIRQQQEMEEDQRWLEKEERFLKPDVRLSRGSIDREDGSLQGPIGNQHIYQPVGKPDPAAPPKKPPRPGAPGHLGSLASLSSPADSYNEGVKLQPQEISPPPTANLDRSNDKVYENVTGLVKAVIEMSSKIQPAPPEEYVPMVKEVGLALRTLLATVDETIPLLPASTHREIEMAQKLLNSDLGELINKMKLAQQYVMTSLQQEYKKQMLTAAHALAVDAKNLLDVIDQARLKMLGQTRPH
Fibroblast growth factor 2 (Homo sapiens), sequence (P09038 whole entry, looked up): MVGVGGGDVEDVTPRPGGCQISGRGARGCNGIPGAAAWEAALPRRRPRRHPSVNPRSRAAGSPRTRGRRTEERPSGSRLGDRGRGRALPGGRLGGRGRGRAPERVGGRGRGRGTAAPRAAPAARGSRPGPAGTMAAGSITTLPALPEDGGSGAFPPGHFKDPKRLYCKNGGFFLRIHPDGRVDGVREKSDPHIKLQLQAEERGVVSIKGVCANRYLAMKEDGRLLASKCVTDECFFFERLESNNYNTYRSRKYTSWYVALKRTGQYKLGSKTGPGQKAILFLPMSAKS
Follistatin (Homo sapiens), sequence (P19883 whole entry, looked up): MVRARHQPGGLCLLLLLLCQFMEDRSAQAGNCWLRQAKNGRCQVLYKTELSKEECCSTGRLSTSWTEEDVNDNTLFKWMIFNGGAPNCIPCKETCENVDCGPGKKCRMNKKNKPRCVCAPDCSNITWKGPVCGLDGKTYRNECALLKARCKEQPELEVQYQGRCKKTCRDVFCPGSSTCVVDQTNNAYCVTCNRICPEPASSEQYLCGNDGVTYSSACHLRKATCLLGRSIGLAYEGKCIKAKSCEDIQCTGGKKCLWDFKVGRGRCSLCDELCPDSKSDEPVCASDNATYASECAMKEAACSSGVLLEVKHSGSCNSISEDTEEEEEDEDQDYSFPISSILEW
Albumin (Bos taurus), sequence (P02769 whole entry, looked up): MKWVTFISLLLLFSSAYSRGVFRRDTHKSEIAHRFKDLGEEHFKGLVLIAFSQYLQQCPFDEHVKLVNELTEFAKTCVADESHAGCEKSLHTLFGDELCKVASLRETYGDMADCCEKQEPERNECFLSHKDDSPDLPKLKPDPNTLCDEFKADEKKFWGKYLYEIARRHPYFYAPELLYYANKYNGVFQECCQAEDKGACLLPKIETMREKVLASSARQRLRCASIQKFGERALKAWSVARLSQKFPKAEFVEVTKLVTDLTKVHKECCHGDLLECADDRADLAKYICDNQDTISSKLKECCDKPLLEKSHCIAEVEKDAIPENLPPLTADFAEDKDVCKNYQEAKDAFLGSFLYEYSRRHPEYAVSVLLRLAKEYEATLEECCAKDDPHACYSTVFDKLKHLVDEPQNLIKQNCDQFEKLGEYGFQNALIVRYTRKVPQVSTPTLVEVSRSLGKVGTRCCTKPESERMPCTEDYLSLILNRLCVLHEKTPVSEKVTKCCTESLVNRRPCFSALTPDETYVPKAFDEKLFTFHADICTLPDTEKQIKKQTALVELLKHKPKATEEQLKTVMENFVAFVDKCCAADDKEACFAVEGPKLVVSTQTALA
Luciferin 4-monooxygenase (Photinus pyralis), sequence (P08659 whole entry, looked up): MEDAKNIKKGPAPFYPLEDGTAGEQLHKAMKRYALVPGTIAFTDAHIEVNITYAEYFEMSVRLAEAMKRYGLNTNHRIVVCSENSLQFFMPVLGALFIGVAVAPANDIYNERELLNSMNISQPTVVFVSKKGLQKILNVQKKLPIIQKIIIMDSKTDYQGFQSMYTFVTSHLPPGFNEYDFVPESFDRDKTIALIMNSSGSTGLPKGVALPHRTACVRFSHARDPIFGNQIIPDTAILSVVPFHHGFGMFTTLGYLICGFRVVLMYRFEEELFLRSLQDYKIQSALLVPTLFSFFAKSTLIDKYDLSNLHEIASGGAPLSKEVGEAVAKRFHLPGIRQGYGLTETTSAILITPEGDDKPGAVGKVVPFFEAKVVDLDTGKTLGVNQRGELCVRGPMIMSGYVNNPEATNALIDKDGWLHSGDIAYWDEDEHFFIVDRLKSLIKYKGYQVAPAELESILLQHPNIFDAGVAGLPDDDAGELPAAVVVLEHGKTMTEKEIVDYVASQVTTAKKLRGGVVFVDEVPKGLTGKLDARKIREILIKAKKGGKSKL
Concanavalin-A (Canavalia ensiformis), sequence (P02866 whole entry, looked up): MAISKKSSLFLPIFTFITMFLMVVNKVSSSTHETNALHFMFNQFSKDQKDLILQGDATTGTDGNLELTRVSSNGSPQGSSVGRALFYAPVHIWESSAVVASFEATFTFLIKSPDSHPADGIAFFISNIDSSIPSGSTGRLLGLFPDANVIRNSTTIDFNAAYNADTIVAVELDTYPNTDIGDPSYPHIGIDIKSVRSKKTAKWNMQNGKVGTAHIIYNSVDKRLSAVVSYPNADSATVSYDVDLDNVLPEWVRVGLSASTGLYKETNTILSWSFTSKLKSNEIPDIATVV

Turning to `C=CCN1Cc2ccccc2[C@H]2OC(c3ccc(OCCCO)cc3)=N[C@@]2(CCS(=O)(=O)c2ccccc2)C1=O`, the composite z-score is 0.465 with Albumin (Bos taurus); 0.0562 in test [2]; -0.0135 in [3]; 0.614 in [4]; 3.07 in [5]; 0.333 in [6]. In addition, the composite z-score with Sam68 (KHDRBS1) was found to be 1.31; in test [7], 0.843; in test [8] it was 1.16; in test [9], 2.05; in test [10], 1.22; in test [11], 0.621. Moreover, the composite z-score in test [12] came to 0.0869; in test [13], 1.37; in test [14] it was 1.37; in the test on Lefty1, 0.507; in test [16] it was 0.77. The composite Z-score in test [1] was 1.79 (inactive). Further, the z-score is 0.35 in test [15] and -0.884 (inactive) in test [17].
For the compound `COCCOC(=O)N1C(=O)[C@@]2(c3cc(C#CCCO)ccc31)[C@H](c1ccc(OCCO)cc1)N1[C@H](c3ccccc3)[C@H](c3ccccc3)OC(=O)[C@H]1[C@@H]2C(=O)N1CCCCCCC1`, the composite z-score with Albumin (Bos taurus) is -0.226; in test [2], 1.26; in test [3], 0.675; in test [4], 0.67; in test [5], 2.7; in [6], 1.95. In addition, the composite z-score with Sam68 (KHDRBS1) was 1.33; in test [7], 1.43; in test [8] it was 1.13; in test [9] it was 0.939; in test [10], 1.2; in [11] it was 0.644. Further, the composite z-score in [12] was 0.726; in [13], 1.46; in test [14], 1.68; in the test with Lefty1 it was 1.33; in test [16], 1.32. In addition, the composite Z-score in [1] is 2.1 (inactive). In addition, the z-score in test [15] was -0.901; in test [17] it was -0.247 (inactive).
Regarding `C=C(COC)C(=O)CC[C@@H](OC(=O)c1ccccc1-c1ccccc1C(=O)O)c1ccc(OCCO)cc1`, the composite z-score was -0.238 in the test with Albumin (Bos taurus); -0.0491 in test [2]; -0.154 in test [3]; 0.784 in [4]; 0.113 in [5]; 0.238 in test [6]. In addition, the composite z-score is 0.576 in the test with Sam68 (KHDRBS1); 0.319 in test [7]; -0.0355 in [8]; -0.0978 in test [9]; -0.0905 in [10]; -0.0142 in [11]. Besides, the composite z-score in [12] is -1.48; in test [13], 1.45; in test [14], 1.42; in the test on Lefty1, 1.48; in test [16] it was 0.595. The composite Z-score in test [1] is 0.081 (inactive). Moreover, the z-score in test [15] was 0.0645; in test [17] it was -3.04 (inactive).
As for `O=C1C[C@@](C(=O)NC2CC2)(c2ccc([N+](=O)[O-])cc2)[C@@H](c2ccc(CO)cc2)N1C1CCCCC1`, the composite z-score with Albumin (Bos taurus) was 0.535; in [2], 0.11; in test [3], -0.0995; in test [4], 0.512; in test [5], 2.7; in test [6] it was 0.0901. The composite z-score in the test on Sam68 (KHDRBS1) was found to be 1.28; in [7] it was 0.43; in [8] it was 0.704; in test [9] it was 2.79; in test [10], 1.23; in [11], 0.333. Further, the composite z-score in test [12] turned out to be 0.122; in [13] it was 1.3; in test [14], 1.64; in the test with Lefty1 it was 0.894; in test [16], 0.407. Besides, the composite Z-score in [1] was 0.002 (inactive). For the same compound, the z-score was -0.282 in [15] and 0.997 (inactive) in [17].
Take `Cc1ccc(C(C)CC(O)C2C=CC3C(=O)N(C)C(=O)C3N2Nc2ccccc2)o1` (stereo not given): the composite z-score with Albumin (Bos taurus) is 0.264; in test [2], 0.318; in test [3], -0.075; in [4], 0.656; in test [5], 0.614; in test [6], 0.0421. Further, the composite z-score came to 1.3 with Sam68 (KHDRBS1); 0.122 in [7]; 0.617 in [8]; 0.298 in test [9]; 1.22 in test [10]; 0.0621 in test [11]. Further, the composite z-score stood at 0.655 in [12]; 0.941 in test [13]; 0.482 in [14]; 0.497 with Lefty1; 1.15 in test [16]. In test [1], the composite Z-score was -0.288 (inactive). Also, the results for the z-score in test [15] and in test [17] were 0.16 and 0.226 (inactive), respectively.
